The text below walks through data of PubChem BioAssay AID624300 (Southern Research Specialized Biocontainment Screening …, 2012).

In all, about 2,400 compounds went through this assay and about 360 (15%) were called active.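 How the source made its calls: active means viability falls under 70% at one or more tested concentrations, taken as toxicity; inactive means viability stays over 70% at every dose.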 Only a sample is shown. Measured potencies and affinities stand elsewhere.

This experiment in a line: viability loss in HeLa cells – cytotoxicity control for MgcRacGAP inhibitor project, dose response (AID 624300).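 Further: 100% = median of untreated control wells on the same plate.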 To be noted: CellTiter-Glo luminescence, 24 h; series mostly up to 100 µM; viability: at the top concentration. A general note: ATP-based viability assays read luminescence as a measure of living cells.
Take `O=C(CCN1CCN(C(c2ccccc2)c2ccccc2)CC1)N/N=C/c1ccc(O)cc1`: the “viability” value was 95% (inactive).
The same measure, in the same setting: the same measure for `CCCOC(=O)c1ccc(O)c(OC)c1`: 99.9% (inactive).
On to `O=C(C1CCN(Cc2cc(Cl)ccc2O)CC1)N1CCN(Cc2ccccc2)CC1`, for which the “viability” value is 92.7% (inactive).
The same measure, in the same setting: the result for `COc1ccc(NC(C)c2cc(Cl)ccc2O)cc1` (centres undefined) reads 88.7% (inactive).
On to `COc1ccc(/C=C2\C(=O)NC(=O)c3ccccc32)cc1OC`, for which the “viability” value was 102% (inactive).
Same read-out and setting: the same measure for `COc1cccc(CNc2ccc(N3CCC(C)CC3)cc2)c1OC`: 102% (inactive); for `COc1cc(/C=N/NC(=O)/C(=C\c2ccc3c(c2)OCO3)NC(=O)c2ccccc2)ccc1O`: 101% (inactive); for `COc1ccc(C(=O)N/N=C/c2ccc(N3CCOCC3)s2)cc1OC`: 103% (inactive).
Still for that read-out and setting: the result for `COc1cc(/C=N/NC(=O)C(=O)NCC2CCCO2)ccc1O` (centres undefined) reads 102% (inactive); that for `Cc1cc(C)c(S(=O)(=O)Nc2ccc(O)cc2)c(C)c1`, 87.9% (inactive); that for `O=C(Nc1ccccn1)c1ccc2ccccc2c1O`, 92.8% (inactive).
As for `COc1ccc(NC(=S)Nc2cccc3ccccc23)cc1OC`, the “viability” value is 105% (inactive).
In the case of `O=C(Nc1ccc(O)cc1)c1ccc(C(=O)c2ccccc2)o1`, the “viability” value was 103% (inactive).
Same read-out and setting: the same measure for `CCCCNc1nc(=S)[nH]c2cc(OC)c(OC)cc12`: 105% (inactive); for `COc1ccc(CCNc2nc(=S)[nH]c3cc(OC)c(OC)cc23)cc1OC`: 96.6% (inactive).
Still for that read-out and setting: the result for `CC(=O)CC(=O)Nc1ccc(Nc2ccccc2)cc1` reads 94.8% (inactive); that for `COCCCn1c(=S)[nH]c2sc3c(c2c1=O)CCCC3`, 91.2% (inactive); that for `Cc1cc(OCCCCCN2CCCC2)ccc1Cl`, 86.2% (inactive).
As for `CCOc1ccc(OCCOCCN2CCCC2)cc1`, the “viability” value is 100% (inactive).
On the same count and under the same terms, the result for `CN(C)CCCn1c(SCc2ccc(Cl)cc2)nnc1-c1ccncc1` reads 100% (inactive).
The same measure, in the same setting: the same measure for `N#CCCN1CCN(CCC#N)c2ccccc21`: 90.5% (inactive); for `C/C(CC(=O)Nc1ccc(N(C)C)cc1)=N\NC(=O)c1ccc(F)cc1`: 98.8% (inactive); for `Cn1cccc1/C=C1\SC(=Nc2ccc(O)cc2)NC1=O`: 114% (inactive).
With `Cc1ccccc1CN1CCN(C(=O)c2cccc3ccccc23)CC1`, the “viability” value is 86.6% (inactive).
Take `O=C(c1ccccc1F)N1CCN(Cc2ccc3c(c2)OCO3)CC1`: the “viability” value was 97.9% (inactive).
Consider `Cc1[nH]c2ccccc2c1/C=N\NC(=O)CNc1ccc2c(c1)OCO2`, for which the “viability” value was 98% (inactive).
On the same count and under the same terms, the result for `COc1ccccc1N=NNc1ccccc1OC` reads 94.3% (inactive); that for `COCCCNCCCCOc1c(Cl)cc(C)cc1Br`, 91.4% (inactive).
For the compound `c1ccc(CN2CCN(CCOCCOc3ccc4c(c3)CCC4)CC2)cc1`, the “viability” value is 95.6% (inactive).
Still for that read-out and setting: the result for `COCCNCCOCCOc1ccc(Cl)c(C)c1` reads 93% (inactive); that for `Cc1cc(C)c(C)c(OCCNCc2ccccc2)c1`, 90.7% (inactive); that for `CC(=O)Nc1ccc(Oc2nc(-c3ccccn3)nc3ccccc23)cc1`, 87.7% (inactive).
With `Cc1ccc(CCC(=O)Nc2ccc(N(C)C)cc2)o1`, the “viability” value was 97.1% (inactive).
Same read-out and setting: the same measure for `Cc1cc(C(=O)NNC(=O)/C=C/c2ccco2)c(C)o1`: 118% (inactive).
For the compound `COc1cc(/C=C/C(=O)OCC(=O)NCC2CCCCC2)ccc1O`, the “viability” value is 96.6% (inactive).
The same measure, in the same setting: the same measure for `COc1ccc(/C=N/Nc2nc(N3CCCC3)nc(N3CCCC3)n2)cc1O`: 98% (inactive); for `S=C(c1ccccc1)N1CCN(c2ccccc2)CC1`: 95.1% (inactive).
With `C=CCn1c(SCC(C)=O)nnc1-c1cc(-c2ccccc2)sc1N`, the “viability” value is 80.6% (inactive).
Still for that read-out and setting: the result for `CCOC(=O)c1oc2cc(O)cc(C)c2c1C` reads 91.3% (inactive).
Regarding `CCn1c(=S)[nH]c2sc3c(c2c1=O)CCCC3`, the “viability” value was 89% (inactive).
For the compound `COc1ccc(NCc2cccnc2)cc1`, the “viability” value was 108% (inactive).
For `CC(=O)Nc1cccc2cc(O)ccc12`, the “viability” value is 100% (inactive).
Same read-out and setting: the result for `Cc1cc(Oc2ccc(-c3ccccc3)cc2)n2ncnc2n1` reads 97.3% (inactive); that for `CC(=O)c1ccc(NC(=S)Nc2ccc3[nH]c(=O)[nH]c3c2)cc1`, 116% (inactive); that for `COc1cc(C=NNC(=O)c2ccccc2-n2cccc2)ccc1O`, 123% (inactive).
As for `Cc1c(Cl)cccc1Nc1n[nH]c(=S)s1`, the “viability” value was 93% (inactive).
Take `Cc1ccc[n+](CC(=O)Nc2ccc(N(C)C)cc2)c1`: the “viability” value is 102% (inactive).
Take `Cc1ccc2c(C)nc(/N=C(\N)NC(=O)N3c4ccccc4Sc4ccccc43)nc2c1`: the result was inactive.
With `COc1ccc2nc(/N=C(\N)NC(=O)N3c4ccccc4Sc4ccccc43)nc(C)c2c1`, the “viability” value is 84.3% (inactive).
`CCOC(=O)C1=C(C)Nc2ccccc2S1`: the “viability” value is 95.5% (inactive).
Consider `Cc1nc(/N=C(\N)NC(=O)N2c3ccccc3Sc3ccccc32)nc2ccccc12`, for which the “viability” value was 94.9% (inactive).
The same measure, in the same setting: the result for `O=C(NC1CCN(C(=O)N2c3ccccc3Sc3ccccc32)CC1)c1ccccc1F` reads 82.1% (inactive); that for `Cc1ccc2nc(/N=C(\N)NC(=O)N3c4ccccc4Sc4ccccc43)nc(C)c2c1`, 94.8% (inactive).
Take `Cc1cc2nc(/N=C(\N)NC(=O)N3c4ccccc4Sc4ccccc43)nc(C)c2cc1C`: the compound was called inactive.
Take `CC1(C)CC(NC(=O)N2c3ccccc3Sc3ccccc32)CC(C)(C)N1`: the “viability” value was 102% (inactive).
The same measure, in the same setting: the result for `CN(CC(=O)NCc1ccccc1)Cc1cccc(F)c1` reads 95.2% (inactive); that for `O=C(CSc1nnc(C2CC2)n1C1CC1)N1CCN(c2ccc(O)cc2)CC1`, 102% (inactive).
In the case of `CC1(C)OC(=O)C(=NNc2ccc(O)cc2)C(=O)O1`, the “viability” value is 93.8% (inactive).
For `Cc1cc(-c2cc(C)c(N)cc2C)c(C)cc1N`, the “viability” value was 107% (inactive).

A word on the viability: it is a read-out of living cells in per cent, often relative to untreated cells.
